# Laboratory results as given in PubChem BioAssay (EPA / NIEHS).
# Some compounds were tested as several samples or in several runs, with calls that do not always agree. Active and inactive are the calls of the source. The calls were made as follows: active = hit-call score of the fitted dose curve at least 0.9, where 1 is the maximum; inactive = score below 0.9.
# Test: ATG_CMV_CIS: Attagene CIS-FACTORIAL HepG2 Assay for human CMV (Internal Marker) (AID 2282928);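 also: endpoint acts as a background internal control marker rather than a target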
# Details: HepG2 CMV promoter reporter, transcription factor profiling; actives raise or lower the signal
# Protocol: ATG_CIS is a cell-based, multiplexed-readout assay that uses HepG2, a human liver cell line, with measurements taken at 24 hours after chemical dosing in a 24-well plate.ATG_CMV_CIS is one of 52 assay component(s) measured or calculated from the ATG_CIS assay. It is designed to make measurements of mRNA induction, a form of inducible reporter, as detected with fluorescence intensity signals by Reverse transcription polymerase chain reaction (RT-PCR) and Capillary electrophoresis technology.Data from the assay component ATG_CMV_CIS was analyzed into 1 assay endpoint. This assay endpoint, ATG_CMV_CIS, was analyzed with bidirectional fitting relative to DMSO as the negative control and baseline of activity. Using a type of inducible reporter, measures of mRNA for gain or loss-of-signal activity can be used to understand the background control at the transcription factor-level as they relate to the gene . Furthermore, this assay endpoint can be referred to as a secondary readout, because this assay has produced multiple assay endpoints where this one serves a background control function. To generalize the intended target to other relatable targets, this assay endpoint is annotated to the background measurement intended target family, where the subfamily is internal marker.
# Human liver HepG2 cells are transiently transfected with multiple reporter transcription units (MRTUs) in 6-well plates using FuGene 6 reagent (Roche; 3 ml FuGene/1 mg DNA). The MRTU constructs are regulated by a cis-regulating element (promoter). […] A major difference between the CIS and TRANS system is that in CIS activities of endogenous TFs are measured, whereas the TRANS assay evaluates changes in activities of exogenous, chimeric NR-Gal4 proteins. […] At the end of 24 hour incubation, total RNA was isolated using TriZol reagent (Invitrogen). The isolated RNA is then reverse-transcribed using oligo(dT) primer and Mo-MLV reverse transcriptase (Invitrogen) with DNAse I (Ambion) treatment for 30 min. The one-tenth of the produced cDNA was amplified by PCR using Taq DNA polymerase (Invitrogen) and two reporter sequence-specific primers. The PCR products were fluorescently labeled by primer extension with 6-arboxyfluorescein (6-FAM) 5'-labeled reporter sequence-specific primer (2 min at 95 C, 20 s at 68 C and 10 min at 72 C) and these products were digested with 5U of HpaI (New England Biolabs) for 2h at 37 C. The fragments were purified using Qiaquick PCR columns (Qiagen), analyzed on an ABI 3130xL genetic analyzer (Applied Biosystems) with peak positions identified by using a set of X-rhodamine (ROX)-labeled MapMarker1000 molecular weight standards (BioVentures). The raw capillary electrophoresis data was processed using Attagraph software (Attagene).
Compound,outcome,AC50
CCCCCC(C)OC(=O)COc1ccc(Cl)c2cccnc12 (stereo not given),inactive,–
NNc1nc(-c2ccc([N+](=O)[O-])cc2)cs1,inactive,–
CCCCc1ccc2ccccc2c1S(=O)(=O)O,inactive,–
CCOC=O,inactive,–
O=C(NCc1ncc(C(F)(F)F)cc1Cl)c1c(Cl)cccc1Cl,inactive,–
CC1=CC(=O)c2ccccc2C1=O,inactive,–
Cc1cc(Cc2cc(C)cc(C(C)(C)C)c2O)c(O)c(C(C)(C)C)c1,–,7.15 µM (active)
NCCN,inactive,–
CCCCCCCCCCCCOC(=O)c1cc(O)c(O)c(O)c1,inactive,–
O=S(=O)(O)c1ccccc1,inactive,–
CN(CCO)S(=O)(=O)C(F)(F)C(F)(F)C(F)(F)C(F)(F)C(F)(F)C(F)(F)C(F)(F)C(F)(F)F,inactive,–
C=C(c1ccc(C(=O)O)cc1)c1cc2c(cc1C)C(C)(C)CCC2(C)C,inactive,4.89 µM (active)
CC(C)c1c(C(=O)Nc2ccccc2)c(-c2ccccc2)c(-c2ccc(F)cc2)n1CC[C@@H](O)C[C@@H](O)CC(=O)O,inactive,25.6 µM (active)
C=CC(=O)OCC(CO)(COCC(COC(=O)C=C)(COC(=O)C=C)COC(=O)C=C)COC(=O)C=C,–,2.97 µM (active)
Cc1cccc2c1ccc1ccccc12,inactive,–
C=COC(=O)C(C)(C)CCCCCC,–,159 µM (active)
CCCCCCCCCCCCCC[n+]1ccccc1,inactive,–
Clc1ccc(Nc2nnc(Cc3ccncc3)c3ccccc23)cc1,inactive,–

Compound,outcome,AC50
COC(=O)CC(C(C)=O)C(=O)OC (stereo not given),inactive,–
CCC(=O)O,inactive,–
CCc1cccc(CC)c1N(COC)C(=O)CS(=O)(=O)O,inactive,–
O=C1Cc2ccccc2N1c1c(Cl)cccc1Cl,inactive,–
C[N+](C)(CCCNS(=O)(=O)CCC(F)(F)C(F)(F)C(F)(F)C(F)(F)C(F)(F)C(F)(F)F)CC(=O)[O-],inactive,–
CC(C)CCOCCC(C)C,inactive,–
CCCCCCCCCCCC[N+](C)(C)Cc1ccccc1,inactive,14.5 µM (active)
CCCCCCCCCCCCCCCCCC[N+](C)(C)Cc1ccccc1,inactive,–
CCN(CCC#N)c1ccccc1,inactive,–
Cc1ccccc1C(OCCN(C)C)c1ccccc1 (stereo not given),inactive,–
O=C(Nc1cccc([N+](=O)[O-])c1)c1cc2ccccc2cc1O,inactive,–
Nc1ccc(O)c(C(=O)O)c1,inactive,–
c1cnc2c(c1)ccc1cccnc12,inactive,2.89 µM (active)
COc1cccc(O)c1,inactive,–
FC(F)(F)C(F)(F)C(F)(F)Br,inactive,–
COC(=O)C(F)(F)C(F)(F)C(F)(F)F,inactive,–
CCC(C)c1ccccc1O (stereo not given),inactive,–
CS(=O)(=O)c1ccc([C@@H](CC2CCCC2)C(=O)Nc2cnccn2)cc1Cl,–,136 µM (active)
